Laboratory results as given in ChEMBL document CHEMBL3988442, “University of Dundee, Small-Polar-MMV Screening Library” (2021).
For some assays here: Measured potencies and affinities stand elsewhere.

What was measured:
Set-up in all cases: scale not given: direction of the effect not stated beside the values
[1] = biological target: Protein translocase subunit SecA (Escherichia coli (strain K12)) (UniProt P10408); assay: Assay to Identify E. coli SecA ATPase Inhibitors; assay type: functional; conditions: 30 µM
Chain of Protein translocase subunit SecA (Escherichia coli (strain K12)) (P10408 whole entry): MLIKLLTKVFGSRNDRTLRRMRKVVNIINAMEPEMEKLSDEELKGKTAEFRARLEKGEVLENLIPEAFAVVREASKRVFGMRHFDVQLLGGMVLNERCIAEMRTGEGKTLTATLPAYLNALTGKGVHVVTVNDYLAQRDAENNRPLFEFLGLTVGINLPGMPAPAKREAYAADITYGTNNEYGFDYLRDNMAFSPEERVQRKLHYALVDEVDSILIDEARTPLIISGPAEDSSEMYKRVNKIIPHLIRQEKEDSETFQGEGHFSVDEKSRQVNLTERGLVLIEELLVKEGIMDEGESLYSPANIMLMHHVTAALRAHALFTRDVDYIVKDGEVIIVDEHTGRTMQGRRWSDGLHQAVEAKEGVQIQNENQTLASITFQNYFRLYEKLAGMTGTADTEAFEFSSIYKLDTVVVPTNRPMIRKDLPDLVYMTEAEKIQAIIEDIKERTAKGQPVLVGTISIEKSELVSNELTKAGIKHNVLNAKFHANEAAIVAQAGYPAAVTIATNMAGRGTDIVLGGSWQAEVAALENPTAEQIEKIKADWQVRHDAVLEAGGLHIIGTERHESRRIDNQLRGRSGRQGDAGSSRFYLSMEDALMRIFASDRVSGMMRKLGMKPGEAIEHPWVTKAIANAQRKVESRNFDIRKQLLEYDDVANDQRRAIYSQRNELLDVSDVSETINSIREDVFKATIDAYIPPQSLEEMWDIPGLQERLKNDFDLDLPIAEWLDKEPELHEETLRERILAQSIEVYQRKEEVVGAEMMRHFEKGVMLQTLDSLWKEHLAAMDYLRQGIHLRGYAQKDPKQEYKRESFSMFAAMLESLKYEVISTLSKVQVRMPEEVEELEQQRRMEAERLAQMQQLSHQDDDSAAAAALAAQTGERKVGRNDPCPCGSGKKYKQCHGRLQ

[2] = biological target: T1, Ubiquitin-activating enzyme e1, putative (Leishmania donovani (strain BPK282A1)) (UniProt E9BSI1); assay: Leishmania donovani Ubiquitin Activating Enzyme (LdE1); assay type: functional; conditions: 30 µM
T1 sequence (whole entry): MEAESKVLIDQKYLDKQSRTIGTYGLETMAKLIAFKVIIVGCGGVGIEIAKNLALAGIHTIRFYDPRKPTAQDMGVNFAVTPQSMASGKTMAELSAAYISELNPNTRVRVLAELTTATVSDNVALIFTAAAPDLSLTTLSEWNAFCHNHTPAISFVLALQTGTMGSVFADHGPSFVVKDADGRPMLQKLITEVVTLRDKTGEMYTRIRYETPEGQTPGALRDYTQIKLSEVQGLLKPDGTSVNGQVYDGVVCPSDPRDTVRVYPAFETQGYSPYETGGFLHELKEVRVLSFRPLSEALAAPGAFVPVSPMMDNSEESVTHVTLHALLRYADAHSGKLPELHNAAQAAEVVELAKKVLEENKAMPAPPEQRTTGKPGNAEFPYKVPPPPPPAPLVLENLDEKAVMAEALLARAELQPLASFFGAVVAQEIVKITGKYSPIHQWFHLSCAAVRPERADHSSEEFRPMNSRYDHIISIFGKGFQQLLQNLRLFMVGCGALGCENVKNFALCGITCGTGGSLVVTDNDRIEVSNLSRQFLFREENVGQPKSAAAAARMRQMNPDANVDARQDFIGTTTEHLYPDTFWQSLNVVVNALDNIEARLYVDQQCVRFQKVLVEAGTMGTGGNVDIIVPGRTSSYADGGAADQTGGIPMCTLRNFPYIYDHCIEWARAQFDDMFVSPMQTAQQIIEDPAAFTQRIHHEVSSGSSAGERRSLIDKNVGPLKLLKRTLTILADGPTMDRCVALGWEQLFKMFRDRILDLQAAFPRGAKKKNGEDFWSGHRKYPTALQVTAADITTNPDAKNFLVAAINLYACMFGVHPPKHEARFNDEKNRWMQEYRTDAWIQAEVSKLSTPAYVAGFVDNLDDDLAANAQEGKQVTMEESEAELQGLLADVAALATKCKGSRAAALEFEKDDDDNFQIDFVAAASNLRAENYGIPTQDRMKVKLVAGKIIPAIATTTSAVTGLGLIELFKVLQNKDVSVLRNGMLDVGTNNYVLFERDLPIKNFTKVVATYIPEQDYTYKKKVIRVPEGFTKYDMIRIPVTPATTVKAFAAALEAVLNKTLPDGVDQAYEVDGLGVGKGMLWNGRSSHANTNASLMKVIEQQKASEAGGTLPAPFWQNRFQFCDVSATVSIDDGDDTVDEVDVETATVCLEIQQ

[3] = biological target: AMP-activated protein kinase, AMPK (Homo sapiens) (UniProt P54646+O43741+P54619+Q9UGJ0+Q9Y478+Q13131+Q9UGI9); assay: AMP-dependent Kinase enzyme assay. An in vitro enzyme assay that detects ADP turnover that is directly proportional to AMPK activity. This uses naive AMPK that is activated during the assay with MK-8722; assay type: functional; conditions: 30 µM
[4] = biological target: Sialic acid-binding Ig-like lectin 9 (Homo sapiens) (UniProt Q9Y336); assay: Hs-Siglec9 ALPHAscreen SOP 20170721; conditions: 10 µM
Chain of Sialic acid-binding Ig-like lectin 9 (Homo sapiens) (Q9Y336 whole entry): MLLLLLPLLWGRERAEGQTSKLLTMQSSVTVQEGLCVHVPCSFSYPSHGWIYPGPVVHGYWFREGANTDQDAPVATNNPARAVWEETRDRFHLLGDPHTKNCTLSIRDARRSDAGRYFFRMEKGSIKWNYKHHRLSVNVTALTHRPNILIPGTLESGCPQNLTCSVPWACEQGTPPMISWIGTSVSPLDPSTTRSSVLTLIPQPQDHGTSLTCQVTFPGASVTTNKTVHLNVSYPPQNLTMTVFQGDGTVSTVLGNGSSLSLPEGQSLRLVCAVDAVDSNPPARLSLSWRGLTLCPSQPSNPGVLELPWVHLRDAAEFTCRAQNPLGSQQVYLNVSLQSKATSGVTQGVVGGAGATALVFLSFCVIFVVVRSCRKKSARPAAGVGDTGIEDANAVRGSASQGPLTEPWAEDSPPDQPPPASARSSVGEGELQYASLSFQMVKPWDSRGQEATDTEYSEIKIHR

Trypanosoma cruzi = assay: Trypanosoma cruzi phosphomannomutase and mannose-1-phosphate guanylyltransferase assay; assay type: functional; conditions: 10 µM
[5] = biological target: T2, Arginase-2, mitochondrial (Homo sapiens) (UniProt P78540); assay: in vitro enzyme assay to detect the production of urea directly proportional to the activity of Arginase II; assay type: functional; conditions: 33.3 µM; also: in the data most compounds retested in dose-response had high values
T2 sequence (whole entry): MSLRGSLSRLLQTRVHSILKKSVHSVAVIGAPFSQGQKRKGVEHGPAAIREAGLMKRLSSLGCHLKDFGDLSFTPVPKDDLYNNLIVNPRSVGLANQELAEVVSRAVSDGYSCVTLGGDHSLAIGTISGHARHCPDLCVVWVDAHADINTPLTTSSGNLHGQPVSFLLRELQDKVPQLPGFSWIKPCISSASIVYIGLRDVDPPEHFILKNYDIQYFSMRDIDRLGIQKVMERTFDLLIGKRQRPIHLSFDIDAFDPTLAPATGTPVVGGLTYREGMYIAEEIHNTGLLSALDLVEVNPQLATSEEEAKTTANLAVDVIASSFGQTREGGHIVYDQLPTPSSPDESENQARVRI

[6] = biological target: T3, Proteasome subunit beta (Trypanosoma cruzi) (UniProt O96673); assay: Trypanosoma cruzi proteasome chymotrypsin-like activity (TcProtChymo) assay.; also: in the data most compounds retested in dose-response had high values; assay type: functional; conditions: 9.37 µM
T3 sequence (whole entry): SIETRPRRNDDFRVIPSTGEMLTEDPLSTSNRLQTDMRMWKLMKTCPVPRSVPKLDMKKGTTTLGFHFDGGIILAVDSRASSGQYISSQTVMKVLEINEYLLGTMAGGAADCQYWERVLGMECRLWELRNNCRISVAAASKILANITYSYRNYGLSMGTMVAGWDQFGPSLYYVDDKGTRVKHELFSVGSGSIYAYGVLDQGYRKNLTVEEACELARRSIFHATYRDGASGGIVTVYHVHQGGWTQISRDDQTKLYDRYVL

Homo sapiens = organism: Homo sapiens; assay: To identify inhibition of the IFN signalling (Jak-Stat) pathway via expression of an eGFP reporter gene under the control of an IFN-stimulated response element (ISRE) containing MxA promoter.; assay type: functional; conditions: 30 µM
[7] = biological target: T4, Tyrosyl-tRNA synthetase, putative (Trypanosoma cruzi (strain CL Brener)) (UniProt Q4DSP6); assay: Trypanosoma cruzi tyrosyl tRNA synthetase (TcYRS) _High Tyrosine SOP; assay type: functional; conditions: 30 µM; also: in the data most compounds retested in dose-response had high values
T4 sequence (whole entry): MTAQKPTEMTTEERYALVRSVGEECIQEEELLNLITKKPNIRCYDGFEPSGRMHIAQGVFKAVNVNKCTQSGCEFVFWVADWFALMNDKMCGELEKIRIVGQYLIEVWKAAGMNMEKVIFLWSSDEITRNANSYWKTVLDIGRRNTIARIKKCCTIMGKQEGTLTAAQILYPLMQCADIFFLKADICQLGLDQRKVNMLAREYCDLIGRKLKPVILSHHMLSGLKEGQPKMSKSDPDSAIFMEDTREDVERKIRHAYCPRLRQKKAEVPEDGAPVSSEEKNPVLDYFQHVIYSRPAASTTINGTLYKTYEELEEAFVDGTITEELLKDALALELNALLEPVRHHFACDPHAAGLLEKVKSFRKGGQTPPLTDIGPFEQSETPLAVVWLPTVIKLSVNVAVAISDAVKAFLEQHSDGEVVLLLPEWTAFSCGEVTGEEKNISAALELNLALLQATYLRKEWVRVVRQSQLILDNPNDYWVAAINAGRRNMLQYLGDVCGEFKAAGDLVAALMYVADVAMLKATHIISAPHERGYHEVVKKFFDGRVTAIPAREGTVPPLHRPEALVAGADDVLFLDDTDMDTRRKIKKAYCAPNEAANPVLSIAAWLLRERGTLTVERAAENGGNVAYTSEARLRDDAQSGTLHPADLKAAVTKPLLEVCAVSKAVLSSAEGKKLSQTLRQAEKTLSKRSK

[8] = biological target: T4, Tyrosyl-tRNA synthetase, putative (Trypanosoma cruzi (strain CL Brener)); assay: Trypanosoma cruzi tyrosyl tRNA synthetase (TcYRS) SOP; assay type: functional; conditions: 30 µM
[9] = biological target: Chromo domain-containing protein 1 (Saccharomyces cerevisiae (strain ATCC 204508 / S288c) (Baker's yeast)) (UniProt P32657); assay: ScCHD-1 Enzyme Inhibition Assay; assay type: functional; conditions: 30 µM; also: in the data most compounds retested in dose-response had high values
Chain of Chromo domain-containing protein 1 (Saccharomyces cerevisiae (strain ATCC 204508 / S288c) (Baker's yeast)) (P32657 whole entry, the tested form may be a part): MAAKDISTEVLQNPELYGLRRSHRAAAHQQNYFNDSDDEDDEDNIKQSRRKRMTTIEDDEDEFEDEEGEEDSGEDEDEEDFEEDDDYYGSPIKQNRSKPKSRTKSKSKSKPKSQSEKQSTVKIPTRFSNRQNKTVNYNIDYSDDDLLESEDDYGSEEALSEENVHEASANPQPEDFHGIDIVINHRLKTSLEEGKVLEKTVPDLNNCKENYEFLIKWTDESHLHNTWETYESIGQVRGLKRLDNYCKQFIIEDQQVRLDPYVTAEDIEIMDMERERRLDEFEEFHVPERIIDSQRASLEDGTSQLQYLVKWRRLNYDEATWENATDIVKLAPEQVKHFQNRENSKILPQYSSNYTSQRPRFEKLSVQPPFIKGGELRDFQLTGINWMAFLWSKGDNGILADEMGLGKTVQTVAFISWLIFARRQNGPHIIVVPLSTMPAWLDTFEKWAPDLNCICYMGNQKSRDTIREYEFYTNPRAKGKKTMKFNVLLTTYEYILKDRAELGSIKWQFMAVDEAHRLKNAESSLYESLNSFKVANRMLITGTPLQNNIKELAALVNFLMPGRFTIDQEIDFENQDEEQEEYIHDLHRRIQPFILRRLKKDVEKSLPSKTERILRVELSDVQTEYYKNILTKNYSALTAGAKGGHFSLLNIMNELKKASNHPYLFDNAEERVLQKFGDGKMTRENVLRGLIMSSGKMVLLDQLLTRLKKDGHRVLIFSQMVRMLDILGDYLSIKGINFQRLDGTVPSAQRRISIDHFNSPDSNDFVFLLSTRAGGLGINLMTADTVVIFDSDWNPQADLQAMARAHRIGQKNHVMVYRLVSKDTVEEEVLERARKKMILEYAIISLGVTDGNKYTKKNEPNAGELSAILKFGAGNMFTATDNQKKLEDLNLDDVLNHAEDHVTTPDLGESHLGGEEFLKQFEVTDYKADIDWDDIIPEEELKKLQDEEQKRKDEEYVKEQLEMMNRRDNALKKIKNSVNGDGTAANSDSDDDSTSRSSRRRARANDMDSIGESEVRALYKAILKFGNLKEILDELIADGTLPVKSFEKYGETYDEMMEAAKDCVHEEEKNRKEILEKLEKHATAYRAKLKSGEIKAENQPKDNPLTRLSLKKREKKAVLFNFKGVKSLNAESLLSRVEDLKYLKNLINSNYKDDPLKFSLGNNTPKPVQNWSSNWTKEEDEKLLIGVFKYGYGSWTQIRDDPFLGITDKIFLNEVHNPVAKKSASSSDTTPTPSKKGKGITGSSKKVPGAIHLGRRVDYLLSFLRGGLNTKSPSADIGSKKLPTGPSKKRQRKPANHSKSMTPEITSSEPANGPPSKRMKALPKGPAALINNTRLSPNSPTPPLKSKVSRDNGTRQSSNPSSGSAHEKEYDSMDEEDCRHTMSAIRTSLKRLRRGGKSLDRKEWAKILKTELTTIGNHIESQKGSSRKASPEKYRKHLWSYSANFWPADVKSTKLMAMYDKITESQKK

SMILES	Percent Effect [1] [%]	Percent Effect [2] [%]	Percent Effect [3] [%]	Percent Effect [4] [%]	Percent Effect (Trypanosoma cruzi) [%]	Percent Effect [5] [%]	Percent Effect [6] [%]	Percent Effect (Homo sapiens) [%]	Percent Effect [7] [%]	Percent Effect [8] [%]	Percent Effect [9] [%]
Cc1ccc(N2CCCC(N(C)Cc3cc(C)no3)C2)nn1 (stereo unspecified)	-0.747	5.33	-6.3	43.3	5.55	23.4	19.9	0.899	6.01	11.1	-17.3
CCCn1nc2c(cc1=O)CN(Cc1nc(CCOC)no1)CC2	-1.92	0	-119	-3.46	-0.781	0.417	10.6	-1.9	-7.92	-6.1	-7.2
Cc1ccoc1C(=O)N1C[C@@H]2[C@@H](C1)OCC(=O)N2Cc1cccnc1	-4.32	-15.6	-0.37	0.332	-2.86	3.23	2.96	19.8	-27.5	-47.4	5.56
CC(C)c1noc(C(C)N2CCN(Cc3ccco3)CC2)n1 (stereo unspecified)	-1.82	-7.89	-0.515	3.05	7.19	-3.24	2.45	-1.85	1.48	1.24	0.33
O=C(Cn1nc(-c2cccs2)ccc1=O)N1CCCCCC1	-3.74	-1.33	5.86	8.95	1.77	-10.4	7.21	9	1.06	7.69	-3.49
CC(C)(C)OC(=O)N1CCCc2ccc(NCc3ncc[nH]3)cc21	-8.07	2.6	1.02	4.72	-4.03	-11	4.66	7.74	1.07	-3.7	-0.00165
Cc1[nH]ccc1C(=O)Nc1cccc(CN2CCC(O)CC2)c1	0.333	10.5	-2.05	-6.23	-5.36	-2.37	16.2	8.85	1.06	10.4	-3.89
COc1ccccc1OCC(=O)NS(=O)(=O)c1cc(F)ccc1F	-2.96	-2.7	1.01	2.58	-5.99	0	0.345	0.0392	0.529	4.88	-1.41
O=C(c1cn(-c2cc(N3CCOCC3)ncn2)cn1)N1CCSCC1	-3.27	8.22	-3.63	4.82	1.18	4.09	25	8.07	9.68	15	-5.28
CN1N=C(C(=O)N2CCCC(CCc3c(F)cccc3F)C2)CCC1=O (stereo unspecified)	-4.37	2.7	0.625	7.41	1.74	0	1.21	4.11	3.7	7.32	-1.23
CC(c1nc(C2CC2)no1)N1CCN(c2ccc(C#N)cn2)CC1 (stereo unspecified)	0.926	2.63	8.14	5.94	-4.58	-4.73	13.7	10.8	2.13	7.79	-2.39
O=C(NCC(O)c1ccc(F)c(F)c1)c1cccnc1OCC(F)(F)F (stereo unspecified)	-4.25	19.2	10.1	8.21	7.94	-2	15.8	5.47	4.17	16.1	-4.84
CCOc1ncccc1NC(=O)c1sccc1C	-2.31	-1.39	2.84	-14.7	-4.57	2.21	23.2	-6.94	4.21	7.69	4
CCn1nccc1CNC(=O)C1CC1	-5.07	10.4	-0.00833	7.25	5.61	-4.14	10.7	-23.9	8.6	18.5	132
O=C(CN1CCc2c(ncn2C2CC2)C1)NC1CC1	-2.66	-3.8	-0.272	5.53	-2.56	3.66	9.09	5.09	2.08	5.06	-4.23
CCn1c(Cn2cncn2)nnc1C1CCN(Cc2ccncc2)CC1	-5.1	5.41	-3.24	1.13	-0.489	2.73	4.72	-4.54	9.68	21	-2.94
